Records with an inconclusive call do not appear. A call without a number means that no potency is given here. Calls of active or inactive are those of the source. Calls come from the whole dose curve; as a rule, active = well fitted curve in the direction sought with a large enough effect; inconclusive = small, poorly fitted or top-dose-only effect, or another doubt; inactive = no such curve, though single readings can be large; an effect the other way counts as inactive or inconclusive.
assay: qHTS assay for measurement of the activity of small molecule inhibitors on Zika virus induced Caspase-3 activity in human astrocytoma cells (AID 1224859); conditions: SNB-19 ZIKV-induced caspase-3/7, luminescence, 6 h; series mostly up to 45.7 µM
In short: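 A cell-based luminescent caspase-3/7 assay used SNB-19 cells infected with ZIKV (2 FFU/cell) for 6 h following 1 h compound pretreatment.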

SMILES	outcome
COc1ccc(CCN(C)CCCN2CCc3cc(OC)c(OC)cc3CC2=O)cc1OC	inactive
C=C[C@@]1(C)CC(=O)[C@]2(O)[C@@]3(C)[C@@H](O)CCC(C)(C)[C@@H]3[C@H](O)[C@H](OC(C)=O)[C@@]2(C)O1	inactive
CCOc1ccccc1OCCN[C@H](C)Cc1ccc(OC)c(S(N)(=O)=O)c1	inactive
CCO[C@@H]1O[C@H](C(COCc2ccccc2)OCc2ccccc2)[C@H](OCc2ccccc2)[C@H]1O (some centres not stated)	inactive
CCCCC(CC)CN1CN(CC(CC)CCCC)CC(C)(N)C1 (configuration not stated)	inactive
CC(=O)Nc1ccc(OC(=O)c2ccccc2OC(C)=O)cc1	inactive
OCc1ccccn1	inactive
COc1cc(O)c(C(=O)c2ccccc2)cc1S(=O)(=O)O	inactive
CCNC(=O)/C=C/c1cccc(Br)c1	inactive
CCOc1ccc(NC(C)=O)cc1	inactive
OC1C(O)C(O)C(O)C(O)C1O (configuration not stated)	inactive
Clc1cccc(C(c2ccc3nc[nH]c3c2)n2ccnc2)c1 (configuration not stated)	inactive
O=C1c2cccc3c2[C@H](CCC3)CN1[C@@H]1CN2CCC1CC2	inactive
Nc1nc(Cl)nc2c1ncn2[C@@H]1O[C@H](CO)[C@@H](O)[C@@H]1F	inactive
CC(C)Nc1cccnc1N1CCN(C(=O)c2cc3cc(NS(C)(=O)=O)ccc3[nH]2)CC1	inactive
CN(C)CCOC(=O)C(c1ccccc1)C1(O)CCCC1 (configuration not stated)	inactive

assay: qHTS assay to identify small molecule inhibitors of chordoma cells - UCH-1 (AID 1259355); conditions: UCH-1 chordoma viability, CellTiter-Glo, 48 h, combination, with auranofin plus four topoisomerase inhibitors; series mostly up to 46.1 µM; note: nearly all actives have a fitted effect of over 55% in size
In short: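 Cells (800/well) were seeded and left overnight at 37 C, 5% CO2, then treated with drugs at 15 concentrations plus a combination mix of auranofin, camptothecin, doxorubicin, rubitecan and topotecan. Viability after 48hr was read by CellTiter-Glo luminescence.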

SMILES	Potency
O=C(O)CCNC(=O)c1ccccc1	inactive
CC(=O)OC[C@H]1O[C@@H](n2ncc(=O)[nH]c2=O)[C@H](OC(C)=O)[C@@H]1OC(C)=O	inactive
C#C[C@]1(OC(C)=O)CC[C@H]2[C@@H]3CCC4=C/C(=N/O)CC[C@@H]4[C@H]3CC[C@@]21CC	inactive
CC(=O)Nc1ncc([N+](=O)[O-])s1	inactive

assay: qHTS assay to identify small molecule inhibitors of chordoma cells - UCH-2 (AID 1259356); conditions: UCH-2 chordoma viability, CellTiter-Glo ATP luminescence, 48 h; series mostly up to 46.1 µM

SMILES	Potency
O=C(O)P(=O)(O)O	inactive
CC(C)n1c(/C=C/[C@@H](O)C[C@@H](O)CC(=O)O)c(-c2ccc(F)cc2)c2ccccc21	inactive
C=C[C@H]1CN2CC[C@H]1C[C@@H]2[C@@H](O)c1ccnc2ccc(OC)cc12	inactive
O=C(O)CCNC(=O)c1ccccc1	inactive
CC(C)NCC(O)c1ccc2ccccc2c1 (configuration not stated)	inactive
CC(=C(CCOC(=O)C(C)C)SSC(CCOC(=O)C(C)C)=C(C)N(C=O)Cc1cnc(C)nc1N)N(C=O)Cc1cnc(C)nc1N	inactive
CC1(C)OC[C@@H]2O[C@@]3(C(=O)O)OC(C)(C)O[C@H]3[C@@H]2O1	inactive
CN1CCN(c2c(F)cc3c(=O)c(C(=O)O)cn4c3c2SCC4)CC1	inactive
Cc1cccc(C)c1NC(=O)CN1CCCCCC1	inactive
CCN(CC)CCOC(=O)C(Cc1cccc2ccccc12)CC1CCCO1 (configuration not stated)	inactive
Cc1cc(-c2ccccc2)nnc1NCCN1CCOCC1	inactive
CCN1CCN(C(=O)N[C@@H](C(=O)N[C@@H]2C(=O)N3C(C(=O)O)=C(CSc4nnnn4C)CS[C@H]23)c2ccc(O)cc2)C(=O)C1=O	inactive
O=C(CN1CCN(Cc2ccc3c(c2)OCO3)CC1)N1c2ccccc2Sc2ccccc21	inactive
CC(=O)OC[C@H]1O[C@@H](n2ncc(=O)[nH]c2=O)[C@H](OC(C)=O)[C@@H]1OC(C)=O	inactive
C#C[C@]1(OC(C)=O)CC[C@H]2[C@@H]3CCC4=C/C(=N/O)CC[C@@H]4[C@H]3CC[C@@]21CC	inactive
O=S(c1cc(Cl)cc(Cl)c1O)c1cc(Cl)cc(Cl)c1O	inactive
Oc1ccc(Cl)cc1Cc1cc(Cl)ccc1O	inactive
CC[C@H](c1ccc(O)cc1)[C@@H](CC)c1ccc(O)cc1	inactive
Cc1ccc(O)c([C@H](CCN(C(C)C)C(C)C)c2ccccc2)c1	inactive
COc1ccc(CCN(C)CCCN2CCc3cc(OC)c(OC)cc3CC2=O)cc1OC	inactive
C=C[C@@]1(C)CC(=O)[C@]2(O)[C@@]3(C)[C@@H](O)CCC(C)(C)[C@@H]3[C@H](O)[C@H](OC(C)=O)[C@@]2(C)O1	inactive
CCOc1ccccc1OCCN[C@H](C)Cc1ccc(OC)c(S(N)(=O)=O)c1	inactive
CCO[C@@H]1O[C@H](C(COCc2ccccc2)OCc2ccccc2)[C@H](OCc2ccccc2)[C@H]1O (some centres not stated)	inactive
CCCCC(CC)CN1CN(CC(CC)CCCC)CC(C)(N)C1 (configuration not stated)	inactive
CC(=O)Nc1ccc(OC(=O)c2ccccc2OC(C)=O)cc1	inactive
OCc1ccccn1	inactive
COc1cc(O)c(C(=O)c2ccccc2)cc1S(=O)(=O)O	inactive

Source: PubChem BioAssay (NCATS)
